Source: PubChem BioAssay (National Center for Advancing Translational Sciences (NCATS))
Rows were chosen to be rich in hits. Some 11% of all compounds tested hit in one or more screens of this group.
NIH3T3 tox: Cytotoxic Profiling in NIH 3T3 Cell Line of Diverse Libraries Using Quantitative High-Throughput Screening; NIH 3T3 viability, CellTiter-Glo ATP luminescence, 48-72 h; 4.3% of 94,000 active; Potency, µM (top dose mostly 96.7 µM), most hits filed as inhibitors; further: nearly all actives have a fitted effect of over 55% in size
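First NIH 3T3 cells are plated at 400 cells/well; next compound is pinned in; then plates incubate 48 or 72 hr at 37 °C; finally CellTiter-Glo is added and luminescence read after 10 min.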
HEK293 tox: Cytotoxic Profiling in HEK 293 Cell Line of Diverse Libraries Using Quantitative High-Throughput Screening | HEK 293 viability, ATP luminescence (CellTiter-Glo), 48-72 h | Potency, µM (titrated, usually from 115 µM), actives largely listed as inhibitors | 6.6% of 94,000 active | AID 1345083, 2018; further: nearly all actives have a fitted effect of over 60% in size
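Luminescence from cellular ATP, measured with CellTiter-Glo, indicates HEK 293 viability. Cells plated at 250 cells/well are treated with compound for 48 or 72 hr at 37 degree Celsius before reagent addition.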
FLuc inh: Firefly luciferase inhibition profiling of diverse chemical library using quantitative high-throughput screening; Potency, µM (top dose mostly 115 µM), usual class: inhibitors; purified P. pyralis luciferase, luminescence, biochemical; Luciferin 4-monooxygenase (Photinus pyralis), P08659; 2.5% of 76,000 active; further: nearly all actives have a fitted effect of over 65% in size
Target sequence (P08659 whole entry, looked up): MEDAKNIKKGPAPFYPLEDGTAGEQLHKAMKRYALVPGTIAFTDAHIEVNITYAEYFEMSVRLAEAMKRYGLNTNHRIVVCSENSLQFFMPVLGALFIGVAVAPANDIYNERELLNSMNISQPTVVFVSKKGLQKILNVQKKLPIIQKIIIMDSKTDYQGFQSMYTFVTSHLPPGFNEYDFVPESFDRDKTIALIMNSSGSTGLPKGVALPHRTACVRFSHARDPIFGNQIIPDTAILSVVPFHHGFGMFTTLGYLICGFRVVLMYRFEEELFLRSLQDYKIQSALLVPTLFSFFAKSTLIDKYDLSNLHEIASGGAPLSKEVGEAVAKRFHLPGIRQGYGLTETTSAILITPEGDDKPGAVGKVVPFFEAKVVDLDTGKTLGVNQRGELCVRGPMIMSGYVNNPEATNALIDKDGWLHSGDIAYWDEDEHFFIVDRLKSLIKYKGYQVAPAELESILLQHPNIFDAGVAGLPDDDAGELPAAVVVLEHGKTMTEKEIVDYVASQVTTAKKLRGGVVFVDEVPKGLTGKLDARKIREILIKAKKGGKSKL
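FLuc 10nM, D-luciferin 10uM, ATP 10uM, Mg acetate 10mM, Tris acetate pH 7.5, Tween/BSA; cpd qHTS; enzyme added last; CCD luminescence.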
hNpr1 antagonist: Natriuretic polypeptide receptor (hNpr1) antagonism - Primary qHTS. HEK293 hNpr1 GloSensor cGMP, ANP-stimulated luminescence. Atrial natriuretic peptide receptor 1 (Homo sapiens), P16066. Potency, µM (highest dose often 46.3 µM), actives largely listed as inhibitors. AID 1347048, 2019. 1.6% of 76,000 active; calls by dose curve; further: nearly all actives have a fitted effect of over 60% in size
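HEK293 cells stably expressing human Npr1 and cGMP GloSensor pGS-40F, loaded 2 h with 2% GloSensor reagent, given compound 30 min at room temperature. Luminescence read before and 20 min after 0.1 nM hNppA.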
Numbers stand for hits; 0 = inactive; ? = inconclusive; - = no result given; ! = not confirmed by another sample. Unless noted, the call rests on the fitted dose curve; in most records, active means well fitted curve in the direction sought with a large enough effect; inconclusive means small, poorly fitted or top-dose-only effect, or another doubt; inactive means no such curve, though single readings can be large; an effect the other way counts as inactive or inconclusive.

SMILES	NIH3T3 tox	HEK293 tox	FLuc inh	hNpr1 antagonist
COC1CN(c2cccc(F)c2)C12CCN(C(=O)CC1CCCCC1)CC2 (stereo unspecified)	?	45µM	0	0
COc1ccc(CC(=O)NC2CCCN(Cc3ccc(-c4cncnc4)cc3)C2)cc1 (stereo unspecified)	0	?	-	-
CN1C(=O)[C@@H]2C[C@@H](CN2Cc2ccnc3ccccc23)Oc2ccccc21	89µM	?	0	0
O=C(NCc1ccccc1F)c1nc2cccnc2n(Cc2ccccc2)c1=O	?	79.4µM	-	-
CN(Cc1ccccc1C(F)(F)F)C(=O)Cc1ccc(F)cc1	?	?	0	0
Cc1ccc(-c2noc([C@@H]3C[C@H](NS(=O)(=O)c4ccc(C)cc4)CN3C)n2)cc1	89µM	71µM	22µM	?
CC(C)CNC(=O)c1ccc2nnc(C3CCCC3)n2c1	0	0	-	-
CCOc1ccccc1NC(=O)N1CCCC(c2noc(COc3ccccc3F)n2)C1 (stereo unspecified)	?	?	0	0
COc1cccc(C(=O)N2CCC3(CC2)N(c2ccccc2)C(=O)CS3=O)c1 (stereo unspecified)	0	0	-	-
COc1cccc(-c2ccc(CN3CCCC(NC(=O)C4CC4)C3)cc2)c1 (stereo unspecified)	?	35µM	-	-
Cc1ncccc1C(=O)N1CCCN(Cc2ccncc2)C(c2ccccc2)CC(=O)NCC1 (stereo unspecified)	0	0	0	0
CC(O)CNS(=O)(=O)c1cccc(C(=O)Nc2cccc3c2CCC3)c1 (stereo unspecified)	0	0	0	0
Cn1nc(C(=O)NC2CCCc3c2[nH]c2ccccc32)c2ccccc2c1=O (stereo unspecified)	?	35µM	0	0
O=C(NC1CCCC1)c1ccc(OC2CCN(CCCC(F)(F)F)CC2)c(Cl)c1	?	32µM	0	0
OCC1CN(c2ncccn2)CC12CCN(Cc1ccsc1)CC2 (stereo unspecified)	0	0	0	0
CCn1cc(S(=O)(=O)N2CCCCC2c2nc(CCOc3ccc(F)cc3)no2)cn1 (stereo unspecified)	?	45µM	0	0
O=C(NCC(F)F)C1CCN(Cc2ccccc2-c2cccnc2)CC1	0	0	-	-
COCCNC(=O)c1nc(-c2ccccc2OC)c2cnccn12	?	?	0	0
Cc1cccc(NC(=O)CC2CCCN(c3cnn(CC4CC4)c(=O)c3)C2)c1 (stereo unspecified)	25.1µM	?	0	0
Cc1cccc(-c2nc3ccc(C(=O)N4CCOCC4)cc3o2)n1	22.4µM	31.6µM	-	-
O=C(C1CN(C2CCCCC2)C(=O)N1)N1CCN(Cc2ccccc2)CC1 (stereo unspecified)	0	0	-	-
CC(=O)Nc1cccc(-c2ncc3c(n2)OCCN(CC2CC2)C3=O)c1	?	0	50.1µM	0
Cc1noc(C)c1-c1cc2c(cc(C)n2C)c(-c2ccnn2C)n1	?	?	0	0
COc1cccc(-c2cc(C(=O)N3CCC(C#N)CC3)c3cnn(C)c3n2)c1	0	0	-	-
CCn1ccnc1CN1CCCC(CCc2ccc(OC)cc2)C1 (stereo unspecified)	?	?	0	0
SMILES	NIH3T3 tox	HEK293 tox	FLuc inh	hNpr1 antagonist
COc1ccc(-c2cnc3[nH]cc(CC(=O)N4CCOCC4)c3c2)cn1	25µM	?	?	0
COc1ccc(-c2cc(N3CCC(NC(=O)COc4ccccc4C)CC3)n[nH]2)cc1	25.1µM	?	0	?
Cn1ncc2c(C(=O)NCc3cccnc3)cc(-c3ccc(Cl)nc3)nc21	22.4µM	?	-	-
COCCNC(=O)c1nc2sccn2c1-c1ccncc1	0	0	-	-
CCN1c2cc(C(=O)Nc3ccc(C(F)(F)F)cc3)ccc2C(=O)N2CCCCC21 (stereo unspecified)	?	?	0	0
CC(=O)Nc1cccc(-c2ccc3c(n2)CN(Cc2ccccc2)C(=O)CO3)c1	?	?	0	0
CNC(=O)[C@H]1CN(C(=O)NCc2ccccc2)[C@]2(C)C(=O)N(CC3CC3)c3ccccc3[C@H]12	?	0	-	-
Cn1ncc2c(C(=O)NCc3ccc(Cl)cc3)cc(-c3ccccc3C(F)(F)F)nc21	?	31.6µM	-	-
CCOCCNC(=O)C1CCCN1C(=O)c1cccc(-c2cccc(OC)c2)c1 (stereo unspecified)	0	0	-	-
COCCCn1c(=O)c(C(=O)N2CCN([S+](=O)([O-])c3cccc(OC)c3)CC2)nc2cccnc21	0	0	-	-
CC(=O)N1CCC(N2C(=O)c3c(c(C)nn3-c3ccccc3)C2C)C1 (stereo unspecified)	?	0	-	-
O=C(NC1CCCC1)N1CCC(C(=O)N2CCC(N3Cc4ccccc4C3=O)CC2)CC1	0	0	-	-
COCc1nncn1C1CCN(S(=O)(=O)c2cccc(Cl)c2)CC1	0	0	0	0
O=C(Nc1ccc(Cl)cc1)N1CCC2(C1)C(=O)N(CCc1ccccc1)c1ccccc12 (stereo unspecified)	?	32µM!	0	0
Cc1cccc(-c2cccc(CN3CCC(N[S+](=O)([O-])c4cccc(C(F)(F)F)c4)CC3)c2)c1	11µM	?	-	-
C[C@H]1[C@@H]2[C@@H](O)C([C@H](C)C(=O)NCc3ccc(F)cc3)CC[C@@]2(C)CC[C@@H]1NC(=O)c1cnccn1 (stereo partly specified)	0	0	0	0
CCOC1CCOC2(CCN(C(=O)c3ccccc3)CC2)C1 (stereo unspecified)	0	0	-	-
O=C(Cc1c(F)cccc1Cl)N1CCC(c2noc(COc3ccc(F)cc3)n2)CC1	?	89µM	0	?
O=C(c1nnc(COc2ccc(OC(F)(F)F)cc2)n1-c1ccccc1)N1CCC[C@@H]1C(c1ccccc1)c1ccccc1	4.5µM	?	0	0
CCN1C(=O)CN(C(=O)C2CCCCC2)CC12CCOCC2	0	0	-	-
CC(C)C(O)C1CCN(c2nccc(-c3cc(C(=O)O)ccn3)n2)CC1 (stereo unspecified)	0	0	50µM	0
c1cncc(CN2CCNc3cc(-c4cn[nH]c4)ncc3C2)c1	0	?	?	0
CN(C)c1ccc2ncc(Nc3ccc(Cl)cn3)n2n1	112µM	?	0	0
O=C1COc2ccc(Nc3cccc(F)c3)nc2CN1CCOc1ccccc1	89µM	89µM	0	?
COC(=O)C1=C(C)N=C2SC=C(CC(=O)N3CCCC3)N2C1c1ccccc1OC (stereo unspecified)	0	0	0	0
CN(C)c1cccc(-c2cc3c(cn2)CN(Cc2ccncc2)CCN3)c1	?	?	?	0
CSc1cccc(NC(=O)Cn2c(-c3ccc(Cl)cc3)nc(C)c(CCO)c2=O)c1	0	32µM	0	0
Cc1cc(NC(=O)C2CCN(c3cc(C(F)(F)F)ncn3)CC2)ccc1Br	32µM	25µM	0	?
CN1CC2(CCN(C3CCCC3)CC2)CC1C(=O)N1CCOCC1 (stereo unspecified)	0	0	-	-
